In PubChem BioAssay (NCI):
The panel holds about 83,000 compounds, 20% with a hit somewhere; the sample as a whole holds those more often.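 How to read the values: 0–100, growth inhibition (40 = 60% inhibited); 0, no net growth; -100 to 0, cell death (-40 = 40% of starting cells died; -100 = all dead).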 The source made the active and inactive calls. Rule for the calls: active = growth percent below 10; inactive = the rest.

Test system: MDA-MB-435 melanoma
Experiment: NCI-60 one-dose screen, 48 h (100 = growth as untreated, 0 = no growth, -100 = all killed)
Conditions: 10 µM unless noted

Compound | growth
CC1(C)C(N(O)C(=O)Nc2ccc(Cl)cc2)N(c2ccc(Cl)cc2)C(=O)N1CC(=O)N/N=C/C=C/c1ccc([N+](=O)[O-])o1 (centres undefined) | -15.3% (active)
Cc1cc(N=Nc2ccc(-c3ccc(N=Nc4ccc(O)c(C(=O)O)c4)cc3)cc2)c(N)c(N=Nc2ccc(C(=O)O)cc2)c1N | 99.5% (inactive)
NC(N)=N/N=C\c1cccc(OCc2ccccc2)c1 | 35.1% (inactive)
CNC(=O)c1ccccc1Sc1ccc2c(/C=C/c3ccccn3)n[nH]c2c1 | 39% (inactive)
CC(=O)c1c(C)nc(-c2cc(C)cc(Cl)c2)nc1-c1cccc(Oc2ccccc2)c1 | -4.76% (active)
CCN(CC)Cc1cc(Nc2nc(NC3CCC(N(C)C)CC3)c3ccccc3n2)ccc1OC (centres undefined) | 39.5% (inactive)
Cc1nc2c(-c3cnc(N)nc3)nc(N3CCOCC3)nc2n1C(C)C | 4.17% (active)
C[C@@H]1C[C@H](N)C[C@H](c2ccncc2NC(=O)c2ccc(F)c(-c3c(F)cccc3F)n2)C1 | 34.5% (inactive)
Nc1nonc1-c1nc2ccccc2n1Cc1ccc(F)cc1 | -39.6% (active)
C=CC[C@]1(O)CC[C@H]2[C@@H]3CCc4cc(O)ccc4[C@H]3CC[C@@]21C | 38.9% (inactive)
[Ag].[Ag].[NH-]S(=O)(=O)c1ccc(N=Nc2cc(N=Nc3ccc(S([NH-])(=O)=O)cc3)c3c(NC(=O)C(Cl)Cl)cccc3c2OC(=O)C(Cl)Cl)cc1.[c-]1nccs1.[c-]1nccs1 | 87.2% (inactive)
CCCCCCCCCCCCCCC(C(=O)OCC)C(=O)OCC | 96.1% (inactive)
CN(C)c1ccc(C(c2ccccc2)c2ccc(N(C)C)cc2)cc1 | 97% (inactive)
Cc1n(Cc2ccc3ccccc3n2)cc[n+]1Cc1ccc2ccccc2c1 | 0.529% (active)
FC(F)(F)c1ccc(/C=N/Nc2nnc3n2N=C(c2ccc(Cl)cc2)CS3)cc1 | 70.8% (inactive)
CS(=O)(=O)Nc1cc(-c2cc3ncc(C#N)c(Nc4ccc(Oc5ccccc5)c(Cl)c4)c3s2)cnc1Cl | 67.4% (inactive)
Cc1cc(C)c2c(n1)sc1c(Nc3ccc(O)cc3)ncnc12 | 36.6% (inactive)
c1ccc(C2=Nc3ccccc3SC2)cc1 | 105% (inactive)
COc1cc2c(cc1OCCCOc1cc3c(cc1OC)C(=O)N1CCC[C@H]1C=N3)C=CC(C)(C)O2 | 101% (inactive)
O=[N+]([O-])c1cccc(N=C(Nc2cccc([N+](=O)[O-])c2)c2ccccc2)c1 | 78.4% (inactive)
C=CCn1c(C)nc2cc(Nc3nc(N4CCOCC4)nc4nc[nH]c34)ccc21 | 100% (inactive)
C=C1NC(=O)C(C(C)CC)NC(=O)C2CSCC(NC(=O)CCC(=O)O)C(=O)NC(Cc3ccccc3)C(=O)NC(C)C(=O)NC(CC(C)CC)C(=O)NC(C(=O)NC(Cc3ccccc3)C(=O)N3CCCC3C(=O)N2)C(C)OC(=O)C(CO)NC(=O)C(C(O)COC)N(C)C(=O)C(C(C)C)NC(=O)C(CC(C)CC)NC1=O (centres undefined) | -34.8% [6 µM] (active)
COc1ccc(-c2nc(-c3cc(OC)cc(OC)c3)[nH]c2-c2ccc(OC)cc2)cc1 | 48.7% (inactive)
N#Cc1nc(-c2cccc(Br)c2)cc(-c2ccc(Nc3nc(N4CCCCC4)nc(N4CCCCC4)n3)cc2)c1N | -91.7% (active)
NC(N)=N/N=C\c1ccc(OCc2ccccc2)cc1 | 9.55% (active)
CCN(CC)CCC(CNc1ccnc2cc(Cl)ccc12)c1ccc(O)cc1 (centres undefined) | 60.7% (inactive)
COS(=O)(=O)CCN(CCOS(C)(=O)=O)S(C)(=O)=O | 108% (inactive)

Test system: SW-620 colon
Experiment: as above
Conditions: 10 µM unless noted

Compound | growth
Cc1ccccc1N1C(c2ccccc2)=NNC12C=CC(=O)c1c(O)cccc12 (centres undefined) | 98.6% (inactive)
COc1cc(Nc2ccnc3ccc(Br)cc23)cc(OC)c1OC | 19.4% (inactive)
CN1CCN(Cc2ccc(NC(=O)c3cncc(C#Cc4ccc(N)nc4)c3)cc2C(F)(F)F)CC1 | -15.3% (active)
COc1ccc(Sc2[nH]c(C=O)c3ccccc23)cc1 | 16.1% (inactive)
COCCOCCOCc1n(Cc2ccc3ccccc3n2)c2ccccc2[n+]1Cc1ccc2ccccc2c1 | 12.4% (inactive)
O=c1[nH]cnc2nc[nH]c12 | 105% (inactive)
CC(=O)O[C@H]1[C@H](CC#CC#CC[C@@H]2C[C@]3(C)[C@H]4CC=C5[C@H]6[C@@H](C)[C@H](C)CC[C@]6(C(=O)NCCN(CCN)CCN)CC[C@@]5(C)[C@]4(C)CC[C@H]3C(C)(C)[C@H]2OC(C)=O)C[C@]2(C)[C@H]3CC=C4[C@H]5[C@@H](C)[C@H](C)CC[C@]5(C(=O)NCCN(CCN)CCN)CC[C@@]4(C)[C@]3(C)CC[C@H]2C1(C)C | 64% (inactive)
Fc1ccc2nc(-c3ccc(-c4noc(-c5ccc(Cl)cc5)n4)cc3)[nH]c2c1 | 107% (inactive)
CCNS(=O)(=O)c1ccc(C)cc1 | 107% (inactive)
OC(c1cc(-c2ccc(C(F)(F)F)cc2)nc(-c2ccc(C(F)(F)F)cc2)c1)C1CCCCN1 (centres undefined) | -70.5% (active)
CC1(C)C(N(O)C(=O)Nc2ccc(Cl)cc2)N(c2ccc(Cl)cc2)C(=O)N1CC(=O)N/N=C/C=C/c1ccc([N+](=O)[O-])o1 (centres undefined) | -15.7% (active)
Cc1cc(N=Nc2ccc(-c3ccc(N=Nc4ccc(O)c(C(=O)O)c4)cc3)cc2)c(N)c(N=Nc2ccc(C(=O)O)cc2)c1N | 95.6% (inactive)
NC(N)=N/N=C\c1cccc(OCc2ccccc2)c1 | 36% (inactive)
CNC(=O)c1ccccc1Sc1ccc2c(/C=C/c3ccccn3)n[nH]c2c1 | 17.8% (inactive)
CC(=O)c1c(C)nc(-c2cc(C)cc(Cl)c2)nc1-c1cccc(Oc2ccccc2)c1 | 25.7% (inactive)
CCN(CC)Cc1cc(Nc2nc(NC3CCC(N(C)C)CC3)c3ccccc3n2)ccc1OC (centres undefined) | 61.4% (inactive)
Cc1nc2c(-c3cnc(N)nc3)nc(N3CCOCC3)nc2n1C(C)C | 11.3% (inactive)
C[C@@H]1C[C@H](N)C[C@H](c2ccncc2NC(=O)c2ccc(F)c(-c3c(F)cccc3F)n2)C1 | 45.5% (inactive)
Nc1nonc1-c1nc2ccccc2n1Cc1ccc(F)cc1 | 24.7% (inactive)

Compound | growth
C=CC[C@]1(O)CC[C@H]2[C@@H]3CCc4cc(O)ccc4[C@H]3CC[C@@]21C | 92% (inactive)
[Ag].[Ag].[NH-]S(=O)(=O)c1ccc(N=Nc2cc(N=Nc3ccc(S([NH-])(=O)=O)cc3)c3c(NC(=O)C(Cl)Cl)cccc3c2OC(=O)C(Cl)Cl)cc1.[c-]1nccs1.[c-]1nccs1 | 58.7% (inactive)
CCCCCCCCCCCCCCC(C(=O)OCC)C(=O)OCC | 107% (inactive)
CN(C)c1ccc(C(c2ccccc2)c2ccc(N(C)C)cc2)cc1 | 93.4% (inactive)
Cc1n(Cc2ccc3ccccc3n2)cc[n+]1Cc1ccc2ccccc2c1 | 20.6% (inactive)
FC(F)(F)c1ccc(/C=N/Nc2nnc3n2N=C(c2ccc(Cl)cc2)CS3)cc1 | 77.6% (inactive)
CS(=O)(=O)Nc1cc(-c2cc3ncc(C#N)c(Nc4ccc(Oc5ccccc5)c(Cl)c4)c3s2)cnc1Cl | 48% (inactive)
Cc1cc(C)c2c(n1)sc1c(Nc3ccc(O)cc3)ncnc12 | 45.6% (inactive)
c1ccc(C2=Nc3ccccc3SC2)cc1 | 95.4% (inactive)
COc1cc2c(cc1OCCCOc1cc3c(cc1OC)C(=O)N1CCC[C@H]1C=N3)C=CC(C)(C)O2 | 18.1% (inactive)
O=[N+]([O-])c1cccc(N=C(Nc2cccc([N+](=O)[O-])c2)c2ccccc2)c1 | 101% (inactive)
C=CCn1c(C)nc2cc(Nc3nc(N4CCOCC4)nc4nc[nH]c34)ccc21 | 93.1% (inactive)
C=C1NC(=O)C(C(C)CC)NC(=O)C2CSCC(NC(=O)CCC(=O)O)C(=O)NC(Cc3ccccc3)C(=O)NC(C)C(=O)NC(CC(C)CC)C(=O)NC(C(=O)NC(Cc3ccccc3)C(=O)N3CCCC3C(=O)N2)C(C)OC(=O)C(CO)NC(=O)C(C(O)COC)N(C)C(=O)C(C(C)C)NC(=O)C(CC(C)CC)NC1=O (centres undefined) | 21.2% [6 µM] (inactive)
COc1ccc(-c2nc(-c3cc(OC)cc(OC)c3)[nH]c2-c2ccc(OC)cc2)cc1 | 73.6% (inactive)
N#Cc1nc(-c2cccc(Br)c2)cc(-c2ccc(Nc3nc(N4CCCCC4)nc(N4CCCCC4)n3)cc2)c1N | -42.3% (active)
NC(N)=N/N=C\c1ccc(OCc2ccccc2)cc1 | 73.9% (inactive)
CCN(CC)CCC(CNc1ccnc2cc(Cl)ccc12)c1ccc(O)cc1 (centres undefined) | 51.2% (inactive)
COS(=O)(=O)CCN(CCOS(C)(=O)=O)S(C)(=O)=O | 107% (inactive)
